Legend:
Format in all cases: functional
[1] = target: Solute carrier family 2, facilitated glucose transporter member 1 (Homo sapiens) (UniProt P11166); assay: ST_JUDE_LEISH: Cytotoxicity at 2uM final concentration against transgenic Leishmania Mexicana promastigotes LmGLUT1 that are glucose transport deficient and complemented with the human glucose transporter GLUT1. Activity is measured by DNA content using SYBR green in vitro
[2] = target: Hexose transporter 1 (Plasmodium falciparum) (UniProt O97467); assay: ST_JUDE_LEISH: Cytotoxicity at 2uM final concentration against transgenic Leishmania Mexicana promastigotes LmPfHT that are glucose transport deficient and complemented with the Plasmodium falciparum hexose transporter. Activity is measured by DNA content using SYBR green in vitro
[3] = target: Glucose transporter (Leishmania mexicana) (UniProt O61059); assay: ST_JUDE_LEISH: Cytotoxicity at 2uM final concentration against transgenic Leishmania Mexicana promastigotes LmGT2 that are glucose transport deficient and complemented with the L. Mexicana glucose transporter 2. Activity is measured by DNA content using SYBR green in vitro

Solute carrier family 2, facilitated glucose transporter member 1 (Homo sapiens), sequence (P11166 whole entry): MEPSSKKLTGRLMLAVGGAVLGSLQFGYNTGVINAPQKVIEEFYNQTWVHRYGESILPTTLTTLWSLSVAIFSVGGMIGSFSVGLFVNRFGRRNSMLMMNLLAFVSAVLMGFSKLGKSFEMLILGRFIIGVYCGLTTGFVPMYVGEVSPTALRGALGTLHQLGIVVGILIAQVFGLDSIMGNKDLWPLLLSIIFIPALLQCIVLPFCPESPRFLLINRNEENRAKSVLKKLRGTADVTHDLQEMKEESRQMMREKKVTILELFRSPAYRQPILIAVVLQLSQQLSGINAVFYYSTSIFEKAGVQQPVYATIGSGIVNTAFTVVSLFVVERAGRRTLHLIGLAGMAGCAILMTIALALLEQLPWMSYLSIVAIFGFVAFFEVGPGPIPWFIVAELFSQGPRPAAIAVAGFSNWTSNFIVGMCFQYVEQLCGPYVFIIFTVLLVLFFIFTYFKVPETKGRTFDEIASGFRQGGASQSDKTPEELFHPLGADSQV

Compound | inhibition [1] [%] | inhibition [2] [%] | inhibition [3] [%]
Cc1nc(C)c(CC(=O)Nc2ccc(-c3cccc(-c4nc5cccc(C)c5[nH]4)c3)cc2)s1 | 2.82 | 2.89 | 4.14
N#Cc1ccc2c(c1)CCN(CCC1CCC(NC(=O)c3ccc(-c4ccccc4)s3)CC1)CC2 (stereo not given) | 4.75 | 3.75 | 2.43
O=C(Nc1ccc(Cl)c(C(F)(F)F)c1)c1ccc(Cl)c([N+](=O)[O-])c1 | 6.41 | 3.41 | 0.08
CCN(CCCN1CCCCC1)c1cc(C)nc(Nc2ccc(Br)cc2F)n1 | 0.13 | 2.96 | 1.34
C=CC[C@@H](C(=O)OCC)[C@@H]1[C@@H](N(CC=C)C(=O)OC(C)(C)C)CCN1C(=O)OCc1ccccc1 | 2.71 | 1.22 | 1.42
O=C(Nc1cccc(CN2CCN(C(=O)c3cccc(F)c3)CC2)c1)c1ccco1 | 2.27 | 2.31 | 0.61
CC(C)(C)c1nn(-c2ccccc2)c2[nH]c(=O)c(CNC3CCCC3)cc12 | 3.76 | 1.66 | 2.65
COc1ccc(CNC2CCN(C)CC2)cc1-c1ccc(S(=O)(=O)NCc2ccccc2)s1 | 9.42 | 11.8 | 11.2
CC(C)(C)C(C)(C)Cc1ccc(O)c(CN2CCN(c3ccccc3)CC2)c1 | 0.82 | -0.41 | -0.38
COc1ccc2nccc([C@@H](O)CN3CCC(NCc4cc5ccccc5nn4)CC3)c2c1 | 6.88 | 7.17 | 7.16
COc1ccc2ncc(F)c([C@H](O)CN3CCC(NCc4cc5c(cn4)OCCO5)CC3)c2c1 | 6.21 | 6.52 | 2.51
CC(C(=O)Nc1ccc(Br)cc1Br)N1CCN(C(=O)c2ccco2)CC1 (stereo not given) | -0.66 | 1.36 | 1.86
COc1ccc(CCNC(=O)c2cnc3c(c2)nc(-c2c[nH]c(-c4ccccc4)n2)n3CCc2c[nH]cn2)cc1 | 1 | -1.24 | 2.62
Cc1ccc(C(NC(=O)c2ccccc2)c2ccc3cccnc3c2O)cc1 (stereo not given) | 4.29 | 6.5 | -0.04
CS(=O)(=O)CCNCc1ccc(-c2ccc3c(Nc4ccc(Cl)cc4F)ccnc3c2)o1 | 2.59 | 3.39 | 4.36
O=c1cc(NCCCNCc2cc(Br)ccc2F)[nH]c2ccccc12 | -1.01 | -0.63 | -6.76
O=C(NCc1ccc(C(=O)NC2CCCCC2)cc1)c1ccc(O)c(-c2ccc(Cl)c(Cl)c2)c1 | 2.46 | 1.38 | 1.41
CC(C)(CN)c1cc(-c2ccc(Cl)c(O)c2)c(-c2ccncc2)o1 | 0.01 | 3.22 | 1.62
CCCCNC(=O)[C@H](CC1CCCCC1)NC(=O)c1ccc(O)c(-c2ccc(OC)cc2)c1 | 2.45 | 2.88 | 4.23
Cc1cc(-c2nc3ccc(CN4CCN(C)CC4)cc3[nH]2)nn1Cc1cc(Cl)ccc1OCc1ccccc1 | 3.84 | 3.27 | 2.54
C=CCn1c(SCC(=O)Nc2cc(Cl)ccc2Cl)nc2sc(C)cc2c1=O | 1.86 | 0.95 | 0.76
CNC(=O)c1ccccc1Nc1nc(Nc2ccc(N3CCOCC3)cc2)ncc1Cl | 77.2 | 84.9 | 74.6
Cn1nc(-c2ccc(CNC3CCc4ccccc43)cc2)c2cnc(NCCN3CCCC3)nc21 (stereo not given) | 2.93 | 3.09 | 0.03
CN(C)c1ccc2c(c1)Sc1cc(N(C)C)ccc1N2C(=O)c1cccc(C(=O)O)c1 | -1.08 | -0.19 | 7.43

Compound | inhibition [1] [%] | inhibition [2] [%] | inhibition [3] [%]
Oc1ccc(Br)cc1-c1nc2ccc(Cl)cc2nc1-c1cc(Br)ccc1O | 1.9 | 1.4 | 2.66
CCN(CC)CCCN(Cc1ccc(-c2ccc(C(F)(F)F)cc2)cc1)C(=O)Cn1c(SCc2cccc(F)c2F)cc(=O)c2ccccc21 | 2.74 | 2.63 | 2.46
O=C1SC(=Cc2ccc(O)c(O)c2)C(=O)N1c1ccccc1 | 2.29 | 2.56 | 0.86
CCn1c(-c2nonc2N)nc2c(-c3cccc(NC(=O)Nc4ccc(Cl)cc4)c3)ncc(OCCCN)c21 | 1.03 | 0.62 | 1.46
COc1cccc2c(NN=Cc3cccc(F)c3)ccnc12 | 3.44 | 2.06 | 1.75
COc1cc(C2CCN(CCCCNC(=O)c3ccc(NC(=O)c4cc(C(F)(F)F)cc(C(F)(F)F)c4)cc3)CC2)ccc1OC(C)C | 1.12 | 0.93 | 1.71
OCCC1CCN(Cc2ccc(-c3ccc(-c4nc5ccccc5[nH]4)cc3)cc2)CC1 | 8.45 | 5.85 | 5.76
O=c1cc(NCCCNCc2cc3ccc(Br)cc3s2)[nH]c2ccccc12 | -0.97 | -0.27 | 0.6
C[C@@H](N/C(=N\c1ccc(-c2ccccc2)cc1)Nc1ccc(C#N)cc1O)c1ccc(Br)cc1 | 2.33 | 2.45 | 2.66
CNC(=O)C1Cc2c([nH]c3cc(Cl)ccc23)C2(CCN(CCc3ccccc3)CC2)N1 (stereo not given) | 0.42 | 1.39 | 1.5
N#Cc1ccc(N2CCN(Cc3ccc(-c4ccc(-c5nc6cc(C(F)(F)F)ccc6[nH]5)s4)cc3)CC2)nc1 | 2.33 | 1.76 | 0.96
c1cncc(CCNCc2ccc(-c3ccc(-c4nc5ccccc5[nH]4)s3)cc2)c1 | 8.43 | 6.34 | 0.7
O=C(C=Cc1ccc(C(=O)Nc2ccc(C3=NCCN3)cc2)cc1)Nc1ccc(C2=NCCN2)cc1 | 5.16 | 5.38 | 5.13
CC(=O)Nc1cccc(C(=O)Nc2cccc(-c3cccc(-c4nc5ccccc5[nH]4)c3)c2)c1 | 16.4 | 15.5 | 17.4
O=C(Nc1ccc(-c2cccc(-c3nc4ccccc4[nH]3)c2)cc1)Nc1ccsc1 | -0.72 | 4.27 | -0.62
Cc1cc(-c2cccc(CNCCc3ccc(Cl)cc3)c2)cnc1N | 6.5 | 6.59 | 7.77
CCCCCCN1CCC(CNCc2cccc(Cl)c2)CC1 | 1.66 | 2.08 | 1.97
COc1ccc(C(=O)CCC(=O)N(Cc2ccc(-c3ccc(CNCCc4ccc(S(C)(=O)=O)cc4)cn3)cc2)C2CCN(Cc3ccccc3)CC2)cc1F | 4.03 | 5.85 | 2.72
CC(O)C1CCCCN1C(=O)c1cccc(-c2cccc(-c3nc4ccccc4[nH]3)c2)c1 (stereo not given) | 0.78 | 0.15 | -0.24
O=C(Nc1ccc(C(F)(F)F)cc1)NC1CCN(c2ccnc3cc(Cl)ccc23)CC1 | 6.47 | 6.26 | 4.68
CCOc1cc(C=NNc2nc(C)cc(-n3nc(C)cc3C)n2)ccc1O | 1.32 | -0.22 | 3.45
Cc1cccc2nc(-c3cccc(-c4cccc(NC(=O)Cc5ccc[n+]([O-])c5)c4)c3)[nH]c12 | 1.71 | 1.78 | 0.81
O=C(/C=C/c1ccc(Cl)c(Cl)c1)NC1CCC(CN2CCC(c3nc4ccccc4s3)CC2)CC1 (stereo not given) | 0.92 | 5.64 | -1.65
O=C(Nc1cccc(-c2csc(-c3nc4ccccc4[nH]3)c2)c1)c1cccnc1 | 1.57 | 4.05 | -0.53

Compound | inhibition [1] [%] | inhibition [2] [%] | inhibition [3] [%]
CS(=O)(=O)Nc1ccc2[nH]cc(C3CCN(CCCCCNC(=O)/C=C/c4ccc(Cl)c(Cl)c4)CC3)c2c1 | 3.05 | 3.77 | 3.35
Cc1ccc(C(=O)Nc2ccc(Cl)c(N3CCN(CCc4ccccc4)CC3)c2)cc1 | 4.14 | 8.02 | 6.51
Cc1nc2ccccc2c(O)c1-c1ccc(Cl)cc1 | 1.42 | -1.38 | -1.04
CC(C)CNCc1cccc(-c2cccc(CN(CCCN3CCN(C)CC3)C(=O)NC3CCCCC3)c2)c1 | 0.8 | 0.99 | -0.56
NCc1ccc(-c2cccc(CNC3CCN(Cc4ccccc4)CC3)c2)cc1 | 5.2 | 5.95 | 3.72
COc1ccc(NC(=O)C2c3ccccc3C(=O)N(C3CCCC3)C2c2cccs2)cc1OC (stereo not given) | 2.85 | 5.65 | 0.45
Cc1cccc(CN2CCC(Oc3ccc(NC(=O)c4cccs4)cc3Cl)CC2)n1 | 5.76 | 3.92 | 2.69
O=C(/C=C/c1ccc(Cl)c(Cl)c1)NCCCN1CCC(c2c[nH]c3ccccc23)CC1 | 6.28 | 5.12 | 6.57
CCc1cn2c3c(cc(C(=O)N[C@@H](Cc4ccccc4)[C@H](O)CNC4CC4)cc13)N(CC)S(=O)(=O)CC2 | -0.74 | -0.31 | 0.02
Nc1c(Cl)cc(C(O)CNCCCCCOCCc2ccc3occc3c2)cc1Cl (stereo not given) | 3.53 | 3.64 | 1.96
NS(=O)(=O)c1ccc(CNc2ccc3ncc(-c4ccc(OC(F)(F)F)cc4)n3n2)cc1 | 4.71 | 4.62 | 4.53
O=C(Nc1nc2cc(S(=O)(=O)NCc3ccc(Cl)c(Cl)c3)ccc2n1CCCn1ccnc1)c1ccc(Cl)cc1 | 6.51 | 4.45 | 4.53
CN1CCN(CCCN(Cc2csc(-c3ccc(CNCc4ccccc4)cc3)n2)C(=O)Nc2cccc(Cl)c2)CC1 | 1.91 | -0.25 | 2.48
O=C(Nc1ccc(C(F)(F)F)cc1)Nc1ccccc1N1CCNCC1 | 2.1 | 1.1 | 6.58
COc1ccc(NC(=O)[C@H](Cc2ccccc2)Nc2cc(C)nc(Nc3ccccc3)n2)cc1 | 12.3 | 14.5 | 10.4
Cc1ccc([S+]([O-])Cc2ccc(Cl)cc2)cc1 (stereo not given) | -0.22 | -0.65 | 1.2
Cc1cc(N[C@@H](Cc2ccccc2)C(=O)NCc2cccs2)nc(NCC2CCCCC2)n1 | 3.33 | 2.71 | -0.41
O=C(Nc1cc(F)cc(F)c1)N[C@H]1CCN(CCCCCNC(=O)C2CC2c2ccc(Cl)c(Cl)c2)C1 (stereo not given in full) | -0.04 | 0.55 | -1.55
CC(C)C[C@H](NC(=O)OC(C)(C)C)C(=O)Nc1ccc(Cc2ccc(NC(=O)[C@H](CC(C)C)NC(=O)OC(C)(C)C)cc2)cc1 | 3.16 | 3.22 | 2.99
CCN(CC)CCCN(C(=O)c1cc2c(C)nn(-c3ccccc3)c2s1)c1nc(-c2ccc(OC)cc2)cs1 | 10.5 | 9.13 | 8.72
O=C(Nc1ccc2ccccc2n1)c1ccccc1-c1ccccc1 | -0.59 | 2.19 | -0.78
CCCCCCN1CCCN(Cc2ccc(C(=O)Nc3ccc(C(C)(C)C)cc3)cc2)CC1 | 4.82 | 1.84 | 5.5

Reference: ChEMBL document CHEMBL3433997, “St. Jude Leishmania screening dataset” (2016)
